Rows were chosen to be rich in hits. Some 7.1% of all compounds tested hit in one or more screens of this group.
PTK2B oligo ant: antagonists of Pyk2 self-association, primary screen, Q293 cells, FERM NanoBiT luminescence, HTS. Protein-tyrosine kinase 2-beta (Homo sapiens), Q14289. hits give low values. z-score (the deposit names both 25 µM and 10 µM). 0.83% of 99,000 active;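 active means Z-score of -3 or lower, scaled per plate to the spread of control and sample wells; inactive means z-score above -3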;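 further: negative z-score means lost luminescence so less FERM oligomerization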
M1 antagonist: antagonists of rat M1 muscarinic receptor; B-score at 10 µM; AID 628, 2007; 3.4% of 64,000 active; Muscarinic acetylcholine receptor M1 (Rattus norvegicus), P08482; CHO-M1 cells, Fluo-4 calcium, ACh EC80 antagonist mode; hits give low values;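 active means calcium fluorescence response, raw or row-and-column corrected B-score, differing from the plate sample mean either way at a set confidence level, mostly lower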
M1 agonist: M1 muscarinic receptor agonists, primary screen, CHO-M1 cells, Fluo-4 calcium, agonist mode; B-score at 10 µM; 3% of 64,000 active; Fluo-4 calcium fluorescence; hits give high values; Muscarinic acetylcholine receptor M1;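 active means fluorescence rise, raw or as B-score row- and column-corrected plate score, outside the 99.7% band of its plate's samples, either direction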
Cav32 inh: Cav3.2 calcium influx blockers – cell-based, Fluo-4 calcium fluorescence, FDSS, MLSMR library, primary screen | 4% of 100,000 active | AID 449739, 2010 | Voltage-dependent T-type calcium channel subunit alpha-1H (Homo sapiens), O95180 | Cav3.2-expressing cells; hits give low values | B-score at 10 µM;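 active means single-dose well whose peak fluorescence ratio is a statistical outlier from its plate by either plate-standardised score or position-corrected B-score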
Target sequence (O95180 whole entry, looked up): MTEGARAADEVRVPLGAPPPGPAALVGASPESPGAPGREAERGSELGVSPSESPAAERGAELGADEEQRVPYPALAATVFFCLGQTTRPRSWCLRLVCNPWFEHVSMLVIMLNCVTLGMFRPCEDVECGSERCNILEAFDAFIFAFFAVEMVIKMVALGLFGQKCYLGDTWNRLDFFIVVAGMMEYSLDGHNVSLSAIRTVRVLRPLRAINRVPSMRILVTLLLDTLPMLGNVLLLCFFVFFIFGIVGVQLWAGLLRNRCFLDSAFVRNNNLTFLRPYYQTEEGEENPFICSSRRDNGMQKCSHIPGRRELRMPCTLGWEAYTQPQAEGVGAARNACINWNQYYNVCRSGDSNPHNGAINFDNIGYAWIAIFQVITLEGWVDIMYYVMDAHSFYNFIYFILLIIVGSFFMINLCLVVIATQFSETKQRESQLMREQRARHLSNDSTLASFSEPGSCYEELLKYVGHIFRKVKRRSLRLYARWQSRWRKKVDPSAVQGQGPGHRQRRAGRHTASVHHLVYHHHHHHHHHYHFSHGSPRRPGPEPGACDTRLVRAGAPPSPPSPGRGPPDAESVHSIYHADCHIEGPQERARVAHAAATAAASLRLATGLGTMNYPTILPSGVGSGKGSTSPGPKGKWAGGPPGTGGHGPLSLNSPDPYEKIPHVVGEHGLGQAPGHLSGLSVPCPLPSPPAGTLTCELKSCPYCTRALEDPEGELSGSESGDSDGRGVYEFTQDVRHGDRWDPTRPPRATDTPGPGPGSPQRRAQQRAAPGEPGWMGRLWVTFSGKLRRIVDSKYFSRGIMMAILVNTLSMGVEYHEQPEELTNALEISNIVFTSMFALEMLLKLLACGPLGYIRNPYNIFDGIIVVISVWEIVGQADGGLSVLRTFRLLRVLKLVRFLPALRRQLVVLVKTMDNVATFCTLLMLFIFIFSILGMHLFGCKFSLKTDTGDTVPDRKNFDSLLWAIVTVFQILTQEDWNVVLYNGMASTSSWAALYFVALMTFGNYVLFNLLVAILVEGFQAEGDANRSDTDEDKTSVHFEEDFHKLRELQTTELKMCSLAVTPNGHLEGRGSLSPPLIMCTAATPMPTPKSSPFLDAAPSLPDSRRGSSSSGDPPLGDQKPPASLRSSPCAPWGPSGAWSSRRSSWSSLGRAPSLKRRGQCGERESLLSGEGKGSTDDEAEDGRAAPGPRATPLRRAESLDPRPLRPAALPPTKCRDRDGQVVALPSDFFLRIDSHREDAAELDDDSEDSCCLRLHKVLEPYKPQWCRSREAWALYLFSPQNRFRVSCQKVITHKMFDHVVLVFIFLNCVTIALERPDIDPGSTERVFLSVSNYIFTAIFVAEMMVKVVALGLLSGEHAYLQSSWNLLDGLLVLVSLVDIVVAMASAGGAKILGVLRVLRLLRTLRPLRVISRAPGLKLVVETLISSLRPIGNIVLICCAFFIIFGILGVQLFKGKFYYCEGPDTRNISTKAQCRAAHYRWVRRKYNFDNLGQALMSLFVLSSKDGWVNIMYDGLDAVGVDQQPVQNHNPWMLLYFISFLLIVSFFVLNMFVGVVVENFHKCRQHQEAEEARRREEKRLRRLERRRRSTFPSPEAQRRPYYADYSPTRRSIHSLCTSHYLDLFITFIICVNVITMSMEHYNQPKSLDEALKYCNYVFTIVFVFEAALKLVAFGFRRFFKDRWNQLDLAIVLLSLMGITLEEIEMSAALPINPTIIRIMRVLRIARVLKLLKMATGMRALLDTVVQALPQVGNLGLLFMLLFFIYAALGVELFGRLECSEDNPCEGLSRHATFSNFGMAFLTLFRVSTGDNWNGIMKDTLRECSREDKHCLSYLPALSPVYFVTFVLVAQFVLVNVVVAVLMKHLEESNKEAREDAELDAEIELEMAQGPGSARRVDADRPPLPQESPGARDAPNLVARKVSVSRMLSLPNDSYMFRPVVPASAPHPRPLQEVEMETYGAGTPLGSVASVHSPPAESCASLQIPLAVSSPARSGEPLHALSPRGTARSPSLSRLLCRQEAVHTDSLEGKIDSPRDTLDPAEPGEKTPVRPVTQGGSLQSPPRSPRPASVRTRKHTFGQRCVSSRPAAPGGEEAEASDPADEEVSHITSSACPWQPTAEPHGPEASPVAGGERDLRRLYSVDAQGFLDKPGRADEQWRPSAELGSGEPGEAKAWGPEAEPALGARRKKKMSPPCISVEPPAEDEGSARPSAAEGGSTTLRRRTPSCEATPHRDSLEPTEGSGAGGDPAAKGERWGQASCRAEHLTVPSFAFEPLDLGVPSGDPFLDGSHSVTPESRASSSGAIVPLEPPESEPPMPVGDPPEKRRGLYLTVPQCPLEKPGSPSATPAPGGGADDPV
The depositor's hits bear a star; . = no result shown.

SMILES	PTK2B oligo ant	M1 antagonist	M1 agonist	Cav32 inh
O=C(OCc1nc2ccccc2[nH]1)C12CC3CC(CC(C3)C1)C2	0.22	.	.	-6.7*
COc1cccc(-c2nc(CS(=O)(=O)CC(=O)N3CCc4ccccc4C3)c(C)o2)c1	.	-0.077	1.1	-4.8*
Cc1ccc(C(=O)N/N=C/c2cc(C)n(-c3ccc(Br)cc3)c2C)cc1[N+](=O)[O-]	0.76	.	.	0.032
O=C(/C=C/c1cccs1)NC(=S)NNC(=O)Cc1cccs1	-0.09	.	.	-4.2*
Cc1sc2nc(SCc3nnc(-c4cccs4)o3)n(C3CCCC3)c(=O)c2c1C	-0.51	0.72	-0.0019	-3.5
Cc1ccccc1NC(=O)C1(NC(=O)c2cccc(N3C(=O)CSC3c3ccccc3)c2)CCCCC1 (centres undefined)	-0.21	.	.	-10*
CCOC(=O)N1CCN(C(=O)CSc2nnc(COc3ccc(Cl)cc3)o2)CC1	.	-0.59	-0.43	-3.2*
O=C(COC(=O)CCc1ccc(S(=O)(=O)N2CCCCC2)cc1)Nc1ccc2c(c1)OCO2	1.4	0.19	-0.0022	-5.5*
O=C(OCn1nnc2ccccc2c1=O)c1cc2ccccc2o1	.	-0.1	-0.038	-0.098
CCN(C1CCCCC1)S(=O)(=O)c1ccc(OC)c(C)c1	-1.2	-1.3	1.2	-6.3*
Cc1sc2nc(CN(Cc3ccccc3)C(=O)NC3CCCCC3)[nH]c(=O)c2c1C	-3*	.	.	-2.3
O=S(=O)(/C=C/c1ccccc1)Nc1ccc2c(c1)OCO2	-0.48	-0.72	-1.1	-7.4*
C=C1CCN([C@@H](CC(C)C)C(=O)N2CCOCC2)S(=O)(=O)c2ccccc21	.	.	.	2.1
O=C1CC(SC(=NCc2ccc3c(c2)OCO3)Nc2ccccc2)C(=O)N1c1ccccc1 (centres undefined)	-0.08	.	.	0.052
CC(C)(C)NC(=O)CN(C(=O)Cn1nnc(-c2ccccc2F)n1)c1cccc2c1CCCC2	-0.66	.	.	-3.1*
O=C(OCC(=O)N1N=C(c2ccc(Cl)cc2)CC1c1ccco1)c1ccccc1O (centres undefined)	-0.8	.	.	-4.7*
COC(=O)[C@@]1(Cc2ccc(F)cc2)[C@H]2c3cc(C(=O)N4CCCC4)n(CCc4ccccn4)c3C[C@H]2CN1C(=O)c1ccccc1	.	.	.	-0.043
COC(=O)[C@@H]1C[C@H]2CC[C@H](O)C[C@H]2N1Cc1ccccc1OS(=O)(=O)c1ccc(C)cc1	.	.	.	0.99
CCn1c(CSc2nc3ccccc3s2)nnc1SCC(=O)c1ccc(Cl)cc1	-0.2	.	.	-4.2*
CC(C)c1ccc(C(=O)CC2(O)C(=O)N(CN3CCOCC3)c3ccccc32)cc1 (centres undefined)	1	.	.	-5.8*
O=C(CSc1nnnn1C1CCCCC1)N1CCCC1	0.49	0.039	0.012	1
Cc1cc([N+](=O)[O-])cnc1NC(C)c1ccccc1 (centres undefined)	-0.65	.	.	-3.6
COc1ccc(C(=O)Cc2ccc(OC)c(OC)c2)c(OC)c1	0.3	.	.	2
O=[N+]([O-])c1ccc(C2CCCC/C2=N/OCc2ccccc2F)c([N+](=O)[O-])c1 (centres undefined)	-0.73	.	.	-6.5*
COC(=O)[C@H](Cc1ccccc1)NC(=O)NCCC1=CCCCC1	0.37	.	.	-0.64
SMILES	PTK2B oligo ant	M1 antagonist	M1 agonist	Cav32 inh
Cc1ccc(CN=Cc2[nH]c3ccc(Br)c(Cl)c3c2O)cc1	-0.45	.	.	-3.1*
O=C(COc1ccccc1)Nc1cccc(-c2nnc(-c3ccccc3)o2)c1	-0.87	-0.56	-0.21	0.4
O=C(CSc1nc(N2CCCCC2)nc(N2CCCCC2)n1)c1ccccc1	-0.99	0.54	4.6	-4.2*
COc1ccc(N2CC(C)Cn3c2nc2c3c(=O)n(Cc3ccc(F)cc3)c(=O)n2C)c(OC)c1 (centres undefined)	-0.11	0.61	0.2	-4.7*
CCOc1ccc(S(=O)(=O)N2CCCC2)cc1	0.61	.	.	0.3
N#Cc1nc(COc2ccccc2Cl)oc1NCc1cccnc1	-2.3	.	.	-0.068
C[C@H](CO)NC(=O)[C@@H]1C[C@H]1[C@@H](NP(=O)(c1ccccc1)c1ccccc1)c1ccccc1	.	.	.	-0.58
N#CC1=C(N)N=C(SCc2cccc3ccccc23)C(C(N)=O)C12CCCCC2 (centres undefined)	-0.92	.	.	-2.2
O=C(c1oc(=O)c2ccccc2c1-c1ccccc1)N1CCC(O)CC1	.	-0.19	-0.53	0.3
Cc1cc(C)nc(N/N=C/c2ccccc2OCc2ccc([N+](=O)[O-])cc2)n1	-1.2	.	.	.
CN(C)c1ccc(NC(=O)CSc2nc3ccccc3c(=O)n2C2CCCCC2)cc1	-1.3	0.61	1.3	-1.6
CC(C)N(C(=O)C1CC(=O)OC12CCCCC2)C(C)C (centres undefined)	0.79	0.02	0.064	-1.7
CC1(C)CC(n2c(NCCO)nc3c(c2=O)C2(CCCC2)Cc2ccccc2-3)CCO1 (centres undefined)	-0.39	-0.33	0.6	-4.3*
Cc1cccc(-n2nnnc2SCC(=O)c2cc(C)n(CC3CCCO3)c2C)c1 (centres undefined)	-0.94	-0.72	0.35	-5.4*
CC(NC(=O)/C(=C/c1cccc([N+](=O)[O-])c1)NC(=O)c1ccco1)C(=O)O (centres undefined)	1.3	.	.	.
Cc1nn(-c2ccccc2)c(Cl)c1C1C(C#N)=C(N)OC2=C1C(=O)CC(C)(C)C2 (centres undefined)	-2.9	-0.083	0.067	-0.1
CCOC(=O)c1c(N)c(C#N)cn1-c1ccccc1	0.09	-0.82	0.51	-0.1
OCC[C@@H]1C[C@H](O)[C@@H](O)[C@@]2(CCCO2)O1	.	.	.	0.035
Cc1cc(/C=N/NC(=O)c2cccc([N+](=O)[O-])c2)c(C)n1-c1ccc(Cl)cc1Cl	0.62	.	.	-6.4*
C=CCn1c(SCC(=O)N2CCOCC2)nc2scc(-c3ccco3)c2c1=O	1.4	0.016	0.11	3.5*
CCN1CCN(C(=O)c2ccc(Cn3c(=O)[nH]c4cc(OC)c(OC)cc4c3=O)cc2)CC1	-0.62	.	.	-0.065
O=C(O)c1cc2n(n1)C(C(F)(F)F)CC(c1ccco1)N2 (centres undefined)	1.6	0	0.044	0.4
N#Cc1nc(Cc2ccccc2)oc1N1CCC(Cc2ccccc2)CC1	0.73	0.76	-0.2	-5.2*
CCO[C@H]1OC(C(=O)NCc2ccccc2)=C[C@@H](C(C)(C)C)[C@@H]1CCCO	.	.	.	-0.12
N#Cc1c2n(c3c(=O)n(Cc4ccc(Cl)cc4)cnc13)CCCCC2	-3.2*	-0.43	0.18	.
SMILES	PTK2B oligo ant	M1 antagonist	M1 agonist	Cav32 inh
CC1(c2nnc(-c3ccccc3)o2)CC(c2ccc([N+](=O)[O-])cc2)=NO1 (centres undefined)	.	.	.	-1.6
CCN1/C(=C(\O)c2ccccc2)C(=O)c2ccccc2S1(=O)=O	-0.35	0.57	0.93	-3.8*
CCCCc1cc(=O)oc2cc(OCC(=O)N(CC)CC)c(Cl)cc12	.	0.24	-0.28	-3.1*
O=C(Cc1ccc(NS(=O)(=O)c2ccc(F)cc2)cc1)NCc1ccccc1	-1.1	.	.	-5.2*
Cc1ccc2nc(-c3cccnc3SCC(=O)N3c4ccccc4CC3C)[nH]c2c1 (centres undefined)	-0.93	.	.	-4.4*
CCOC(=O)c1c(CN2CCC(C)CC2)oc2ccc(OC)cc12	-0.91	-1.2	-0.38	-4.2*
COC(=O)c1ccc(C(c2c(N)n(CC(C)C)c(=O)[nH]c2=O)N2CCN(c3ccccc3)CC2)cc1 (centres undefined)	-0.59	-2	-0.6	-5.9*
O=C(N1CCN(c2cccc(Cl)c2)CC1)C1(c2cccs2)CCOCC1	-0.33	.	.	.
COc1ccc(N2CCN(CCCNC(=O)C3(S(=O)(=O)c4ccc(Cl)cc4)CC3)CC2)cc1	1.2	-0.12	1.1	.
CCOc1ccc(-n2c(Cc3ccccc3)nnc2SCc2c(C)noc2C)cc1	-0.48	-0.23	-0.16	-4.3*
